The target of the assay is Nonstructural protein 3 (Zika virus) (UniProt A0A024AXB9).

These results are taken from ChEMBL document CHEMBL5606458, “ASAP - ZIKV NS2B-NS3 protease fluorescence single point” (2024).

Among all 2,700 compounds or so, about 160 (5.9%) showed an effect of 50% or more. The list comes from a sample in which strong results are over-represented; it also holds similar structures and randomly drawn compounds.

Sequence of Nonstructural protein 3 (Zika virus) (A0A024AXB9 as listed by the source): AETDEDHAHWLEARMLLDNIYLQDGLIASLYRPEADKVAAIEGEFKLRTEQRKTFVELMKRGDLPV

Consider `NCc1cccc(NC(=O)[C@H]2COC3(CCOCC3)N2C(=O)OCc2ccccc2)c1`, for which the inhibition (PRVABC59, Concentration 49.5 uM, Number of replicates 2.0, Standard deviation 0.9938813563000084 %) came to 5.38%; the inhibition (PRVABC59, Concentration 99.01 uM, Number of replicates 2.0, Standard deviation 1.914429893589366 %) was 19%; the inhibition (PRVABC59, Concentration 198.0 uM, Number of replicates 2.0, Standard deviation 1.323095447640423 %) turned out to be 40.3%.
For the compound `CCn1ccnc(N[C@@H](Cc2c[nH]c3ccccc23)C(N)=O)c1=O`, the inhibition reads like this: (PRVABC59, Concentration 49.5 uM, Number of replicates 2.0, Standard deviation 1.4026673489298387 %) 18.1%; (PRVABC59, Concentration 99.01 uM, Number of replicates 2.0, Standard deviation 0.19191044848514063 %) 31.5%; (PRVABC59, Concentration 198.0 uM, Number of replicates 2.0, Standard deviation 0.4743186100928729 %) 43.7%.
Consider `NCc1cccc(NC(=O)c2cccc(NC(=O)OCc3ccccc3)n2)c1`, for which the inhibition is, setting by setting: (PRVABC59, Concentration 49.5 uM, Number of replicates 2.0, Standard deviation 2.909357334669415 %) 5.59%; (PRVABC59, Concentration 99.01 uM, Number of replicates 2.0, Standard deviation 2.139765153167162 %) 18.9%; (PRVABC59, Concentration 198.0 uM, Number of replicates 2.0, Standard deviation 5.981167842462736 %) 37.7%.
For the compound `NCc1cccc(NC(=O)[C@H]2CCCN(C(=O)OCc3ccccc3)C2)c1`, the inhibition by setting is: (PRVABC59, Concentration 49.5 uM, Number of replicates 2.0, Standard deviation 2.781365363643047 %) 3.4%; (PRVABC59, Concentration 99.01 uM, Number of replicates 2.0, Standard deviation 2.023258788415892 %) 8.89%; (PRVABC59, Concentration 198.0 uM, Number of replicates 2.0, Standard deviation 2.4646681276670943 %) 18.5%.
Take `NCc1cccc(NC(=O)[C@H]2Cc3ccccc3N2C(=O)OCc2ccccc2)c1`: the inhibition is -2.12% (PRVABC59, Concentration 49.5 uM, Number of replicates 2.0, Standard deviation 1.3458327451813832 %); 4.14% (PRVABC59, Concentration 99.01 uM, Number of replicates 2.0, Standard deviation 2.0252321038631718 %); 47.3% (PRVABC59, Concentration 198.0 uM, Number of replicates 2.0, Standard deviation 4.242354762898987 %).
On to `NCc1cccc(NC(=O)[C@@H](Cc2c[nH]c3ccccc23)NC(=O)OCc2ccccc2)c1`, for which the inhibition was 6.59% (PRVABC59, Concentration 49.5 uM, Number of replicates 2.0, Standard deviation 3.967037724259516 %); 30% (PRVABC59, Concentration 99.01 uM, Number of replicates 2.0, Standard deviation 5.155513103183051 %); 61.6% (PRVABC59, Concentration 198.0 uM, Number of replicates 2.0, Standard deviation 1.4247172313715861 %).
Take `NCc1cccc(NC(=O)[C@@H](NC(=O)OCc2ccccc2)C(C2CCC2)C2CCC2)c1`: the inhibition is, setting by setting: (PRVABC59, Concentration 49.5 uM, Number of replicates 2.0, Standard deviation 1.6304646588102472 %) 8.82%; (PRVABC59, Concentration 99.01 uM, Number of replicates 2.0, Standard deviation 1.5618151976061267 %) 76.8%; (PRVABC59, Concentration 198.0 uM, Number of replicates 2.0, Standard deviation 0.10609407012035098 %) 99.1%.
As to `NCc1cccc(NC(=O)[C@@H](NC(=O)OCc2ccccc2)C2CCCCC2)c1`, the inhibition came out at 0.383% (PRVABC59, Concentration 49.5 uM, Number of replicates 2.0, Standard deviation 3.670746053577507 %); 19.8% (PRVABC59, Concentration 99.01 uM, Number of replicates 2.0, Standard deviation 4.852210894307134 %); 99.4% (PRVABC59, Concentration 198.0 uM, Number of replicates 2.0, Standard deviation 0.07712401232790286 %).
For `COc1cc(COc2cccnc2F)nc(N2CCNCC2)n1`, the inhibition reads like this: (PRVABC59, Concentration 49.5 uM, Number of replicates 2.0, Standard deviation 3.471530038958882 %) 9.4%; (PRVABC59, Concentration 99.01 uM, Number of replicates 2.0, Standard deviation 1.2510762616041597 %) 17.8%; (PRVABC59, Concentration 198.0 uM, Number of replicates 2.0, Standard deviation 5.474495288404173 %) 24.4%.
Regarding `CC[C@H]1CCN(c2nccn(CC)c2=O)C1`, the inhibition runs as follows: (PRVABC59, Concentration 49.5 uM, Number of replicates 2.0, Standard deviation 1.4176871370399688 %) 4.12%; (PRVABC59, Concentration 99.01 uM, Number of replicates 2.0, Standard deviation 1.8963080974288338 %) 10.6%; (PRVABC59, Concentration 198.0 uM, Number of replicates 2.0, Standard deviation 0.25647537430637324 %) 21.7%.
For the compound `CCn1ccnc(N2C[C@@H](O)[C@H](c3c[nH]c4ccccc34)C2)c1=O`, the inhibition (PRVABC59, Concentration 49.5 uM, Number of replicates 2.0, Standard deviation 0.5666151507099095 %) stood at 7.52%; the inhibition (PRVABC59, Concentration 99.01 uM, Number of replicates 2.0, Standard deviation 0.06434104176194275 %) worked out at 18.6%; the inhibition (PRVABC59, Concentration 198.0 uM, Number of replicates 2.0, Standard deviation 0.18264623400765803 %) is 34.5%.
With `Nc1nc(CN2CCNCC2)nc2ccccc12`, the inhibition (PRVABC59, Concentration 99.9 uM, Number of replicates 2.0, Standard deviation 4.738718872161362 %) is -7.53%.
Consider `c1ccc2c([C@H]3CCN(CC[C@H]4CCCO4)C3)c[nH]c2c1`, for which the inhibition (PRVABC59, Concentration 49.5 uM, Number of replicates 2.0, Standard deviation 2.014848974851422 %) amounted to 6.42%; the inhibition (PRVABC59, Concentration 99.01 uM, Number of replicates 2.0, Standard deviation 1.491910771840746 %) stood at 12.4%; the inhibition (PRVABC59, Concentration 198.0 uM, Number of replicates 2.0, Standard deviation 1.9789597532326375 %) stood at 21.4%.
`O=C(O)c1cccc(NC(=O)c2cccc(OCc3c(Cl)cccc3Cl)c2)c1`: the inhibition is, setting by setting: (PRVABC59, Concentration 49.5 uM, Number of replicates 2.0, Standard deviation 0.05325743212794187 %) 8.22%; (PRVABC59, Concentration 99.01 uM, Number of replicates 2.0, Standard deviation 0.43176580313712193 %) 15.3%; (PRVABC59, Concentration 198.0 uM, Number of replicates 2.0, Standard deviation 0.7170736679224038 %) 28.4%.
For the compound `N=C(N)NCCC[C@H](NC(=O)[C@H](Cc1ccc(CN)cc1)NC(=O)c1ccccc1)B(O)O`, the inhibition by setting is: (PRVABC59, Concentration 10.0 uM, Number of replicates 3.0, Standard deviation 0.04927937550217375 %) 100%; (PRVABC59, Concentration 49.5 uM, Number of replicates 2.0, Standard deviation 0.010099059252786384 %) 99.8%; (PRVABC59, Concentration 49.5 uM, Number of replicates 2.0, Standard deviation 0.01807256864147136 %) 99.7%; (PRVABC59, Concentration 49.5 uM, Number of replicates 2.0, Standard deviation 0.060713041042124986 %) 99.8%; (PRVABC59, Concentration 49.5 uM, Number of replicates 2.0, Standard deviation 0.06905879139685818 %) 99.8%; (PRVABC59, Concentration 49.5 uM, Number of replicates 2.0, Standard deviation 0.08298276144570521 %) 99.9%. Also, the inhibition came to 99.3% (PRVABC59, Concentration 49.5 uM, Number of replicates 2.0, Standard deviation 0.10271153264626066 %); 99.6% (PRVABC59, Concentration 49.5 uM, Number of replicates 2.0, Standard deviation 0.1066443393745092 %); 101% (PRVABC59, Concentration 49.95 uM, Number of replicates 2.0, Standard deviation 0.961660259200824 %); 99.9% (PRVABC59, Concentration 99.01 uM, Number of replicates 2.0, Standard deviation 0.020192723708963373 %); 99.7% (PRVABC59, Concentration 99.01 uM, Number of replicates 2.0, Standard deviation 0.05005292294196158 %); 99.7% (PRVABC59, Concentration 99.01 uM, Number of replicates 2.0, Standard deviation 0.0511966198231532 %). Further, the inhibition reads like this: (PRVABC59, Concentration 99.01 uM, Number of replicates 2.0, Standard deviation 0.06657179015992734 %) 99.4%; (PRVABC59, Concentration 99.01 uM, Number of replicates 2.0, Standard deviation 0.07055854485426984 %) 99.9%; (PRVABC59, Concentration 99.01 uM, Number of replicates 2.0, Standard deviation 0.0908591644954211 %) 99.8%; (PRVABC59, Concentration 99.01 uM, Number of replicates 2.0, Standard deviation 0.09853596007058937 %) 100%; (PRVABC59, Concentration 99.9 uM, Number of replicates 2.0, Standard deviation 0.9426813647289743 %) 101%; (PRVABC59, Concentration 198.0 uM, Number of replicates 2.0, Standard deviation 0.016157415845136337 %) 99.7%. The inhibition runs as follows: (PRVABC59, Concentration 198.0 uM, Number of replicates 2.0, Standard deviation 0.0195885064887112 %) 99.5%; (PRVABC59, Concentration 198.0 uM, Number of replicates 2.0, Standard deviation 0.04517602680706901 %) 99.6%; (PRVABC59, Concentration 198.0 uM, Number of replicates 2.0, Standard deviation 0.06178660556739447 %) 99.7%; (PRVABC59, Concentration 198.0 uM, Number of replicates 2.0, Standard deviation 0.09594645769808005 %) 99.7%; (PRVABC59, Concentration 198.0 uM, Number of replicates 2.0, Standard deviation 0.10841922745899998 %) 99.2%; (PRVABC59, Concentration 198.0 uM, Number of replicates 2.0, Standard deviation 0.1903446087692639 %) 99.7%.
Regarding `NCc1ccc(C[C@H](NC(=O)c2ccccc2)C(=O)N2CCCCC2)cc1`, the inhibition reads like this: (PRVABC59, Concentration 49.5 uM, Number of replicates 2.0, Standard deviation 1.7023364994641166 %) 7.06%; (PRVABC59, Concentration 99.01 uM, Number of replicates 2.0, Standard deviation 1.0175975565444826 %) 12.7%; (PRVABC59, Concentration 198.0 uM, Number of replicates 2.0, Standard deviation 2.6267332126099125 %) 22%.
Consider `NCc1ccc(C[C@H](NC(=O)c2ccccc2)C(=O)Nc2cccc(CN)c2)cc1`, for which the inhibition (PRVABC59, Concentration 49.5 uM, Number of replicates 2.0, Standard deviation 1.4806761079016821 %) turned out to be 29.4%; the inhibition (PRVABC59, Concentration 99.01 uM, Number of replicates 2.0, Standard deviation 0.13484294125181392 %) is 48.1%; the inhibition (PRVABC59, Concentration 198.0 uM, Number of replicates 2.0, Standard deviation 0.4356460105984289 %) was found to be 65.1%.
`Nc1ccc(/C=C/C(=O)C(=O)N2CCN(CCc3ccccc3)CC2)cc1`: the inhibition by setting is: (PRVABC59, Concentration 49.5 uM, Number of replicates 2.0, Standard deviation 1.009989544626084 %) 23.1%; (PRVABC59, Concentration 99.01 uM, Number of replicates 2.0, Standard deviation 0.19781370467497048 %) 38.5%; (PRVABC59, Concentration 198.0 uM, Number of replicates 2.0, Standard deviation 0.599146111439346 %) 56%.
As for `O=Cc1ccc(N2CCC(C(=O)N3CCN(CCc4ccccc4)CC3)CC2)cc1`, the inhibition (PRVABC59, Concentration 50.0 uM, Number of replicates 1.0) amounted to 37.9%.
`O=C(/C=C/c1ccccc1)C(=O)N1CCN(CCc2ccccc2)CC1`: the inhibition came out at 1.32% (PRVABC59, Concentration 49.5 uM, Number of replicates 2.0, Standard deviation 0.08274041706676757 %); 6.15% (PRVABC59, Concentration 99.01 uM, Number of replicates 2.0, Standard deviation 0.30038362391023454 %); 13.3% (PRVABC59, Concentration 198.0 uM, Number of replicates 2.0, Standard deviation 0.5414096494264544 %); 96.2% (PRVABC59, Concentration 200.0 uM, Number of replicates 1.0).

Broadly, the inhibition is the change of the read-out against control, counted positive when it falls.
